# Hits are enriched below; roughly 4.8% of the tested compounds scored in any of these assays.
# hcDAF12 agonist = activates DAF-12 receptor from parasite H. contortus. HEK293 hcDAF-12 lit1-tk-luc reporter, luminescence; 0% DMSO, 100% Δ7-dafachronic acid. activation, % at 6.8 µM. hit rate 1.4% among 370,000. AID 652067;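 active means activation above the mean of all tested compounds plus 3 SD, cut at about 5.5% in these data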;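 further: 100% = response to 3 µM Δ7-dafachronic acid high control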
# hgDAF12 agonist = activates the H. glycines DAF-12 receptor ligand-binding domain; HEK293 GAL4-hgDAF12 UAS-luciferase reporter, agonist luminescence; normalized to butyrate control; activation, % at 6.8 µM; hit rate 1.8% among 370,000;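 active means activation above a cutoff set at the mean of all screened compounds plus 3 SD, cut at about 10% in these data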;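 further: 0% = DMSO wells and 100% = sodium butyrate wells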
# SMARCA2 activ = increases SMARCA2 function in MMTV reporter cells; activation, % at 9.1 µM; hit rate 1% among 370,000; AID 652017; MG213 cells, MMTV-luciferase reporter, dexamethasone, overnight; in the data active means activation above about 7.8%;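 further: 0% = vehicle wells and 100% = reference activator wells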
# DAX1 inh-1 = NR0B1 (DAX1) inhibition. HEK293 Gal4-DAX1 luciferase reporter, luminescence. AID 504766. hit rate 0.99% among 340,000. inhibition, % at 6.75 µM. P51843;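 active means inhibition above the mean over all tested compounds plus 3 SD, cut at about 4.2% in these data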;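 further: 0% = DAX1-transfected cells with DMSO and 100% = empty-vector control cells with DMSO; inhibition shows as a rise in luminescence from relieved DAX1 repression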
# Target sequence (P51843 207-470 limits assumed): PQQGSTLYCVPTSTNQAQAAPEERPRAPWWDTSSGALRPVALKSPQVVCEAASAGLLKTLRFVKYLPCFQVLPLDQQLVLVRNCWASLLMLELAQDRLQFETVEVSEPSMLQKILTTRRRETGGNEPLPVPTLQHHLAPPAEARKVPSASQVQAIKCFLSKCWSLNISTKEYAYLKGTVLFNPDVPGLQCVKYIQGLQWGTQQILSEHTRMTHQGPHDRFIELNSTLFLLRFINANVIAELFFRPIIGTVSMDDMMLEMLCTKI
# ssDAF-12 act = activates DAF-12 receptor from parasite S. stercoralis. AID 652126. HEK293 ssDAF-12/GRIP1 lit1-tk-luc reporter, luminescence; % of 3 µM dafachronic acid response. activation, % at 6.8 µM. hit rate 1% among 370,000;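 active means activation above the mean over all tested compounds plus 3 SD, cut at about 0.9% in these data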;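 further: 0% = DMSO-only wells and 100% = 3 µM delta7-dafachronic acid wells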
# DAX1 inh-2 = blocks DAX1 repression of SF-1 activated StAR promoter; inhibition, % at 6.8 µM; hit rate 1.1% among 370,000; HEK293T StAR-luciferase reporter, SF-1/DAX-1 repression relief; AID 652010;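 active means inhibition above the mean over all tested compounds plus 3 SD, cut at about 3.6% in these data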;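 further: 0% = DAX-1 cells with DMSO and 100% = cells lacking DAX-1 with DMSO; higher inhibition means more luminescence from relief of DAX-1 repression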
# Numbers without * were called inactive; nt = no result shown.
SMILES,hcDAF12 agonist,hgDAF12 agonist,SMARCA2 activ,DAX1 inh-1,ssDAF-12 act,DAX1 inh-2
CCN(C(=O)COC(=O)c1ccc(Sc2ncn[nH]2)c([N+](=O)[O-])c1)c1ccccc1,0,-4,1,nt,0,0
COc1ccc(OC)c(/C=C/C(=O)Nc2ccc3c(c2)CCC3)c1,-4,4,2,-1,-1,0
O=C1CC[C@@H](C(=O)N2CSC[C@@H]2C(=O)Nc2cccc(C(F)(F)F)c2)N1,-1,1,-1,3,-1,0
CCCCc1cc(=O)oc2c(CN(CC)CC)c(O)c(Cl)cc12,-2,0,2,1,-2,0
CC1=CC(C)(C)N=C(NC#N)N1,-1,0,1,3,1.0*,0
CCCOc1ccc(-c2csc(N)n2)cc1[N+](=O)[O-],1,6,6,2,-1,0
CC(CCCN1CCCC1)Nc1ccnc2cc(Cl)ccc12 (centres undefined),1,1,-3,7.0*,0,0
COc1ccc(-c2cc3nc4n(c(=O)c3s2)CCCCC4)cc1,5,10,1,7.8*,0,3
COc1cccc(-n2c(CN3CCN(c4ccc(C)cc4)C(C)C3)nc3ccc([N+](=O)[O-])cc3c2=O)c1 (centres undefined),5.8*,1,1,-2,0,-1
CCOC(=O)c1c(S(=O)(=O)N2CCN(Cc3ccccc3)CC2)c(C)n(C)c1C,0,-2,-1,1,-1,0
CCOc1ccc2nc(N3C(=O)/C(=C/c4ccccc4)NC3=S)sc2c1,3,10,1,5.1*,0,2
Nc1cccc(-c2nc3cc(S(=O)(=O)c4ccc5oc(-c6cccc(N)c6)nc5c4)ccc3o2)c1,-1,-2,-1,0,-2,0
Cc1nnc(SCc2cccc3ccccc23)s1,2,3,2,7.0*,-1,1
c1ccc2cc(Cn3ccc4ccc(-c5ccc6cc[nH]c6c5)cc43)ccc2c1,3,0,0,nt,1.2*,-1
Cn1nnc2cc(C(=O)Nc3ccccc3)ccc21,2,11*,6,2,0.9*,2
Cc1ccc(S(=O)(=O)N2C[C@H]3C(=O)C[C@@H](c4ccccc4)N(S(=O)(=O)c4ccccc4)[C@H]3C[C@H]2c2ccccc2)cc1,-1,2,0,nt,-1,-1
S=C(NCCCN1CCOCC1)Nc1ccc(Cl)cc1Cl,-1,3,-3,0,-1,0
CC(CCN1CCC(C(O)(c2ccccc2)c2ccccc2)CC1)Oc1cccc(C(F)(F)F)c1 (centres undefined),6.4*,1,-4,nt,0,0
CCn1c(SCC(=O)Nc2ccc(C)cc2)nc(O)cc1=O,1,-1,-6,4.5*,-1,0
Cc1cc(C)cc(Cn2cc(CN3CC(N4CCCC4)CS3(=O)=O)nn2)c1 (centres undefined),-1,1,-4,nt,-1,1
CCOc1ccc(CCNC(=O)c2cc([N+](=O)[O-])ccc2N2CCOCC2)cc1OCC,1,1,7.9*,0,0,0
COc1ccc(NC(=O)CCS(=O)(=O)c2ccc3c(c2)CCCN3C(C)=O)cc1,-3,1,-1,-1,0,0
O=C(c1cccc(Br)c1)N1CCN(C(=O)N2CCOCC2)CC1,0,-1,1,1,-1,0
Nc1nnn(-c2ccccc2)c1-c1ccccc1,2,-1,0,4.6*,-2,0
O=c1c2ccccc2cnn1Cc1n[nH]c(=S)n1-c1cc(Cl)cc(Cl)c1,1,2,3,0,-1,0
SMILES,hcDAF12 agonist,hgDAF12 agonist,SMARCA2 activ,DAX1 inh-1,ssDAF-12 act,DAX1 inh-2
CCN1CCN(C(=O)CN2C(=O)c3ccccc3S2(=O)=O)CC1,1,3,3,3,-1,3.8*
O=C(NC(=O)c1ccccc1)C1=C(N2CCCC2)COC1=O,2,10,7,2,0,1
Cc1c(C)c2ccc(OCC(=O)Nc3nccs3)cc2oc1=O,5,11*,0,-2,0,1
COc1ccc(/C=C/C(=O)Oc2ccc(/C=N/NC(=O)c3ccccc3)cc2)cc1OC,0,6,-2,4.2*,0,0
Cc1ccc(/C=N/NC(=S)N2CCOCC2)cc1,4,12*,6,1,0,2
COCCCNc1ccn2nc(-c3ccc(OCCN4CCOCC4)cc3)cc2n1,0,3,7.9*,nt,-1,0
COc1ccc(-c2nc3ccc([N+](=O)[O-])cc3o2)cc1,0,7,3,3,-1,1
O=C1NC(c2ccccc2Cl)Nc2ccccc21 (centres undefined),-1,1,-6,0,-1,1
CCOC(=O)CC(NC(=O)CCc1c(C)nc2nc(C)nn2c1C)c1ccc(OC(C)C)cc1 (centres undefined),0,-2,2,-1,-1,0
O=[N+]([O-])c1ccccc1CN1CCN(c2ncccn2)CC1,-1,-1,-1,-3,-1,0
Cc1cc(/C=C2/NC(=O)N(Cc3ccccc3F)C2=O)c(C)n1-c1ccccn1,4,5,-1,-1,1.3*,0
Oc1ccc(/C=C/c2ccc3cccc(O)c3n2)cc1Br,2,10*,3,1,-1,1
Fc1ccc(CSc2nnc3ccccn23)c(Cl)c1,4,4,4,0,-1,4.2*
CC(OC(=O)CCCN=C1NS(=O)(=O)c2ccccc21)C(=O)c1ccccc1 (centres undefined),-1,1,2,-3,0,-3
NS(=O)(=O)c1ccc(Nc2nc3ccccc3nc2NS(=O)(=O)c2cccc([N+](=O)[O-])c2)cc1,-1,1,-1,5.0*,-1,0
CCn1c(O)c(/C=N/N=C2CCCCC2)c2cc(C3=NNC(=O)CC3)ccc21,1,-1,-2,-2,-1,0
Cn1c(=O)c2c(nc(SCc3nc(N)nc(N4CCCCC4)n3)n2C)n(C)c1=O,0,1,-4,-1,-2,0
CCN(CC)CCOC(=O)c1ccc(NC(=O)CCCN2C(=O)/C(=C\c3cccs3)SC2=S)cc1,-1,-3,0,1,0,6.8*
Cc1nc2ncnn2c(C)c1CCC(=O)N1CCc2ccccc2C1,0,2,7.9*,0,-2,0
CC1(Oc2cccnc2Cl)CCN(Cc2ccc(OC(F)(F)F)cc2)C1 (centres undefined),-1,0,-2,nt,-1,-1
O=C(CN1CCN(Cc2ccccc2Cl)C1=O)NCc1cccnc1,-1,1,-4,6.0*,-2,-1
COc1ccc(-c2ccc3oc(-c4ccsc4)cc(=O)c3c2)cn1,-1,6,4,0,-1,0
